From PubChem BioAssay (EPA / NIEHS) come the findings set out here.

Activity calls are given as the source filed them. The calls were made as follows: active = hit-call score of the fitted dose curve at least 0.9, where 1 is the maximum; inactive = score below 0.9.

A short description of test [1]: ATG_CRE_CIS: Attagene CIS-FACTORIAL HepG2 Assay for human cAMP Responsive Element (CRE) binding protein 3 (AID 2282926). Particulars: HepG2 CRE cis-reporter, Attagene multiplexed mRNA; actives raise or lower the signal. The method in brief: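 Readout: fluorescently labelled reporter transcripts resolved by capillary electrophoresis after RT-PCR, taken 24 h post-dosing in transfected HepG2. Endogenous transcription factor activity drives each cis-element reporter; gain or loss of signal fitted relative to DMSO control.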

Test [2] concerns the target CCAAT/enhancer-binding protein beta (Homo sapiens) (UniProt P17676). Put plainly: ATG_C_EBP_CIS: Attagene CIS-FACTORIAL HepG2 Assay for human CCAAT/Enhancer Binding Protein (C/EBP) beta (AID 2282927). Particulars: HepG2 Attagene cis-factorial transcription factor reporter; actives raise or lower the signal. The procedure, abridged: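 HepG2 transiently transfected with multiplexed reporter units under cis-regulatory promoters reporting endogenous C/EBPb activity. After 24 h exposure, reporter mRNA assayed by RT-PCR, fluorescent labelling, HpaI digestion and capillary electrophoresis; bidirectional fitting versus DMSO.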

The nature of test [3]: ATG_DR4_LXR_CIS: Attagene CIS-FACTORIAL HepG2 Assay for human Liver X Receptor (LXR), DR4 submotif (AID 2282929). Particulars: HepG2 Attagene DR4 cis-reporter, mRNA transcription; actives raise or lower the signal. The method in brief:
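HepG2 cells transiently transfected with cis-promoter-driven multiplexed reporter units (DR4 element) were dosed for 24 h. Reporter mRNA was quantified by RT-PCR, fluorescent primer extension, HpaI digestion and capillary electrophoresis; bidirectional fitting versus DMSO baseline.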

Test [4] in a line: ATG_AP_2_CIS: Attagene CIS-FACTORIAL HepG2 Assay for human Activator Protein 2 (AP-2) (AID 2282932). Particulars: HepG2 AP-2 cis-reporter, Attagene transcription factor profiling; actives raise or lower the signal. The procedure, abridged: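 Liver-derived HepG2 line, cis-reporter system measuring endogenous factors; 24 h dosing; reporter mRNA detected by fluorescent RT-PCR and capillary electrophoresis.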

Test [5] in a line: ATG_BRE_CIS: Attagene CIS-FACTORIAL HepG2 Assay for human Bone Morphogenetic Protein (BMP) Response Element (BRE) (AID 2282933). Particulars: HepG2 BMP response element reporter, Attagene transcription factor profiling; actives raise or lower the signal. The method in brief: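 Read-out: reporter mRNA induction quantified by RT-PCR and capillary electrophoresis after 24 h chemical exposure of transfected HepG2 cells. Endogenous factor activity on the BMP response element; gain or loss fitted against DMSO baseline.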

The target of test [6] is Transcription factor E2F1 (Homo sapiens) (UniProt Q01094). Put plainly: ATG_E2F_CIS: Attagene CIS-FACTORIAL HepG2 Assay for human E2F Transcription Factor 1 (AID 2282935). Particulars: HepG2 Attagene cis-reporter, E2F reporter RNA transcripts; actives raise or lower the signal. The procedure, abridged:
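Liver-derived HepG2 cells expressing transfected promoter-driven reporter units received test chemical for 24 hours. Signal gains or losses were fitted bidirectionally against DMSO.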

Test [7] is described as follows: ATG_EGR_CIS: Attagene CIS-FACTORIAL HepG2 Assay for human Early Growth Response 1 (EGR1) (AID 2282938). Particulars: HepG2 Attagene CIS-FACTORIAL EGR reporter mRNA; actives raise or lower the signal. The method in brief: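 HepG2 cells transiently transfected with cis-promoter-driven multiplexed reporter transcription units; reporter mRNA measured 24 h after compound dosing by RT-PCR, 6-FAM primer extension, HpaI digestion and capillary electrophoresis. Bidirectional fit versus DMSO baseline.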

The nature of test [8]: ATG_M_19_CIS: Attagene CIS-FACTORIAL HepG2 Assay for M19 Transcription Factor (Internal Marker) (AID 2282939). Particulars: HepG2 Attagene CIS-FACTORIAL M19 internal marker reporter; actives raise or lower the signal. The method in brief: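 Readout: fluorescent reporter-transcript fragments by capillary electrophoresis after RT-PCR. Human HepG2 liver cells carried transfected MRTU constructs reporting endogenous transcription-factor activity; exposure 24 h. Gain or loss of signal fitted relative to DMSO.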

The nature of test [9]: ATG_Ets_CIS: Attagene CIS-FACTORIAL HepG2 Assay for human Erythroblast Transformation Specific (ETS) (AID 2282941). Particulars: HepG2 ETS cis-reporter transcription, actives raise or lower the signal. The procedure, abridged: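 Multiplexed reporter transcript profiling: HepG2, 24 h treatment, total RNA to cDNA, PCR, 6-FAM labelling, HpaI cut, capillary electrophoresis. Gain- or loss-of-signal fitted against DMSO.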

Test [10] deals with Hepatocyte nuclear factor 3-beta (Homo sapiens) (UniProt Q9Y261). As to the kind of experiment: ATG_FoxA2_CIS: Attagene CIS-FACTORIAL HepG2 Assay for human Forkhead box A2 (FOXA2) (AID 2282942). Particulars: HepG2 cis-reporter transcription factor activity, 24 h; actives raise or lower the signal. The method in brief:
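HepG2 cells transiently transfected with multiple cis-regulated reporter transcription units, dosed for 24 h. Reporter mRNA measured by RT-PCR, 6-FAM labelling, HpaI digestion and capillary electrophoresis; bidirectional fitting against DMSO baseline.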

Test [11] in a line: ATG_FoxO_CIS: Attagene CIS-FACTORIAL HepG2 Assay for human Forkhead box O (FoxO) (AID 2282943). Particulars: HepG2 Attagene cis-reporter, FoxO element, mRNA; actives raise or lower the signal. The method in brief:
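HepG2 cells transiently transfected with cis-element-driven reporter units report endogenous FoxO activity. After 24 h chemical exposure, reporter mRNA quantified by RT-PCR, fluorescent labeling, HpaI digestion and capillary electrophoresis; bidirectional fit versus DMSO.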

A short description of test [12]: ATG_GATA_CIS: Attagene CIS-FACTORIAL HepG2 Assay for human GATA Binding Protein (AID 2282944). Particulars: HepG2 GATA cis-element reporter, Attagene multiplex mRNA; actives raise or lower the signal. The method in brief: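 Read-out: fluorescent reporter mRNA fragments resolved by capillary electrophoresis after RT-PCR. Human liver HepG2 cells carried transiently transfected cis-regulated reporter constructs; chemicals incubated 24 h; gain or loss of signal fitted relative to DMSO.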

Test [13] can be described thus: ATG_GLI_CIS: Attagene CIS-FACTORIAL HepG2 Assay for human Zinc Finger Protein GLI1 (AID 2282945). Particulars: HepG2, Attagene cis-factorial reporter mRNA, GLI element; actives raise or lower the signal. The procedure, abridged:
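Transiently transfected HepG2 cells report endogenous transcription factor activity via cis-element-driven reporter units. After 24 h compound exposure, reporter mRNA was measured by RT-PCR with capillary electrophoresis; bidirectional fitting against DMSO baseline.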

Test [14] can be described thus: ATG_M_06_CIS: Attagene CIS-FACTORIAL HepG2 Assay for M06 Transcription Factor (Internal Marker) (AID 2282950). Particulars: HepG2 Attagene CIS-FACTORIAL M06 internal marker reporter; actives raise or lower the signal. The procedure, abridged: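 Terse: HepG2, transient MRTU transfection (FuGene 6), 24 h dosing; total RNA, oligo(dT) RT, PCR, FAM label, HpaI cut, capillary electrophoresis; bidirectional fit vs DMSO baseline; background-control endpoint.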

Test [15] can be described thus: ATG_MRE_CIS: Attagene CIS-FACTORIAL HepG2 Assay for human Metal Responsive Element (MRE) (AID 2282954). Particulars: HepG2 MRE cis-reporter transcription, Attagene multiplex; actives raise or lower the signal. The procedure, abridged:
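Measured here is mRNA induction from an MRE cis-element reporter in HepG2 after 24 h, quantified by fluorescence of labelled RT-PCR products on capillary electrophoresis; gain- and loss-of-signal fits use DMSO as baseline.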

In test [16] the target is Paired box protein Pax-6 (Homo sapiens) (UniProt P26367). As to the kind of experiment: ATG_Pax6_CIS: Attagene CIS-FACTORIAL HepG2 Assay for human Paired Box 6 (PAX6) (AID 2282956). Particulars: HepG2 CIS-FACTORIAL PAX6 reporter transcription, RNA readout; actives raise or lower the signal. The method in brief:
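Values derive from bidirectional curve fitting of reporter mRNA signal relative to DMSO. HepG2 cells bearing transfected cis-regulated MRTUs were exposed for 24 h; transcripts were read by RT-PCR and capillary electrophoresis.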

The nature of test [17]: ATG_PXRE_CIS: Attagene CIS-FACTORIAL HepG2 Assay for human Pregnane X Receptor Element (PXRE) (AID 2282957). Particulars: HepG2 Attagene CIS-FACTORIAL PXRE reporter, mRNA; actives raise or lower the signal. The method in brief:
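Read-out: fluorescence of reporter-specific RT-PCR products resolved by capillary electrophoresis, fitted bidirectionally relative to DMSO. Human HepG2 liver cells carried transfected cis-promoter reporter units and were exposed to chemicals for 24 h.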

Test [18] is described as follows: ATG_Sox_CIS: Attagene CIS-FACTORIAL HepG2 Assay for human SRY-box transcription factor (SOX) (AID 2282960). Particulars: HepG2 Attagene cis-factorial SOX reporter, mRNA; actives raise or lower the signal. The method in brief: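 HepG2 cells transiently transfected with cis-element-driven multiple reporter transcription units, dosed 24 h; reporter mRNA measured by RT-PCR, FAM labelling, HpaI digestion and capillary electrophoresis. Bidirectional fit versus DMSO baseline.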

Test [19] deals with Transcription factor Sp1 (Homo sapiens) (UniProt P08047). As to the kind of experiment: ATG_Sp1_CIS: Attagene CIS-FACTORIAL HepG2 Assay for human Specificity Protein 1 (Sp1) (AID 2282961). Particulars: HepG2 Sp1 cis-reporter transcription, actives raise or lower the signal. The method in brief: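 HepG2 cells transiently transfected with multiple reporter transcription units driven by cis-regulatory elements; Sp1-responsive reporter mRNA measured 24 h after dosing by RT-PCR and capillary electrophoresis fluorescence, fitted bidirectionally against DMSO baseline.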

Test [20] can be described thus: ATG_SREBP_CIS: Attagene CIS-FACTORIAL HepG2 Assay for human Sterol Regulatory Element Binding (SREBP) (AID 2282962). Particulars: HepG2 Attagene cis-factorial SREBP reporter, mRNA; actives raise or lower the signal. The method in brief:
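Values derive from bidirectional curve fitting with DMSO as baseline. The underlying measurement is reporter mRNA from cis-element-regulated units in transiently transfected HepG2, quantified by RT-PCR and capillary electrophoresis after 24 h exposure.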

As usually defined, the AC50 is the concentration at which the activity in the assay is half-maximal.

CCAAT/enhancer-binding protein beta (Homo sapiens), sequence (P17676 whole entry, looked up): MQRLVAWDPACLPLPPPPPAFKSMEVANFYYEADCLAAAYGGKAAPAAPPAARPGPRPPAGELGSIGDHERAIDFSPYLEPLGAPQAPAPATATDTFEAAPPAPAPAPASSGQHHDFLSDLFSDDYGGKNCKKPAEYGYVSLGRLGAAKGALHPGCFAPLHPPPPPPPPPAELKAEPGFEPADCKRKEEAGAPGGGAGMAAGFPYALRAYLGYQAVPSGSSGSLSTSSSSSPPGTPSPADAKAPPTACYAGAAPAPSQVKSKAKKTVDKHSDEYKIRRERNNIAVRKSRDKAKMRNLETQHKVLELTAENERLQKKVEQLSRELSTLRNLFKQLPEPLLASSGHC
Transcription factor E2F1 (Homo sapiens), sequence (Q01094 whole entry, looked up): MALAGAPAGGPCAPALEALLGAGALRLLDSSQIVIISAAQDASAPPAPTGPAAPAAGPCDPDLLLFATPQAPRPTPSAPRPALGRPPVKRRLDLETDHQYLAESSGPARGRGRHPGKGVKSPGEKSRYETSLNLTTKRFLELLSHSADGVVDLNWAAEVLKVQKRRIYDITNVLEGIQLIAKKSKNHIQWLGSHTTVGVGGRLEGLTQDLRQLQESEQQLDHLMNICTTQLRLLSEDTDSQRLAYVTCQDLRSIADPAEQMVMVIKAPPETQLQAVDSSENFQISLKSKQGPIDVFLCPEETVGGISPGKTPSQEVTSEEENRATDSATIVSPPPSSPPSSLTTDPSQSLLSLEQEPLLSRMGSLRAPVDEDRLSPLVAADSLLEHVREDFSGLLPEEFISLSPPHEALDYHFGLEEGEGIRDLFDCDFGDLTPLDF
Paired box protein Pax-6 (Homo sapiens), sequence (P26367 whole entry, looked up): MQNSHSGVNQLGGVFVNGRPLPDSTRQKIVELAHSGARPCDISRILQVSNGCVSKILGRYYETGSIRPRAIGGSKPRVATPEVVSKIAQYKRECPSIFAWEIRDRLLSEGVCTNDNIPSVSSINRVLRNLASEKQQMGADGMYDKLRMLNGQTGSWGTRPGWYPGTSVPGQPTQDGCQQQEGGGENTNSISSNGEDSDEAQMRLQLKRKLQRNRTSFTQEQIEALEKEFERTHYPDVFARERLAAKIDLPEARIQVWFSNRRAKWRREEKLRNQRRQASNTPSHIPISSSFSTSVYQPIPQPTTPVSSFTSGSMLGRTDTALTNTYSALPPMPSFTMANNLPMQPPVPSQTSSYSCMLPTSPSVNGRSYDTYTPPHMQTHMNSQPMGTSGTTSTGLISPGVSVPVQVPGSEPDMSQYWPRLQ
Hepatocyte nuclear factor 3-beta (Homo sapiens), sequence (Q9Y261 whole entry, looked up): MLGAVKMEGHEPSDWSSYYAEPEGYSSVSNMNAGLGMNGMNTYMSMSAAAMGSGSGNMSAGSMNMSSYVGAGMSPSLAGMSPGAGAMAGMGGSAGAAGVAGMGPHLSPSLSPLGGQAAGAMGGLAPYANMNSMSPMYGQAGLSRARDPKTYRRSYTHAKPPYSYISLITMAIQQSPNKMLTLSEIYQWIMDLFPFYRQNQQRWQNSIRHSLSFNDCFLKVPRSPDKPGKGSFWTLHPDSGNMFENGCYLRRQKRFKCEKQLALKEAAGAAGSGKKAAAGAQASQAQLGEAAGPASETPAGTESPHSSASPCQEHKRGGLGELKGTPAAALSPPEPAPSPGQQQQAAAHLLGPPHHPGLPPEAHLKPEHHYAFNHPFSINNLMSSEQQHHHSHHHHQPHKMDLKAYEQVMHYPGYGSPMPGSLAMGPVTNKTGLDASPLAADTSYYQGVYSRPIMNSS
Transcription factor Sp1 (Homo sapiens), sequence (P08047 whole entry, looked up): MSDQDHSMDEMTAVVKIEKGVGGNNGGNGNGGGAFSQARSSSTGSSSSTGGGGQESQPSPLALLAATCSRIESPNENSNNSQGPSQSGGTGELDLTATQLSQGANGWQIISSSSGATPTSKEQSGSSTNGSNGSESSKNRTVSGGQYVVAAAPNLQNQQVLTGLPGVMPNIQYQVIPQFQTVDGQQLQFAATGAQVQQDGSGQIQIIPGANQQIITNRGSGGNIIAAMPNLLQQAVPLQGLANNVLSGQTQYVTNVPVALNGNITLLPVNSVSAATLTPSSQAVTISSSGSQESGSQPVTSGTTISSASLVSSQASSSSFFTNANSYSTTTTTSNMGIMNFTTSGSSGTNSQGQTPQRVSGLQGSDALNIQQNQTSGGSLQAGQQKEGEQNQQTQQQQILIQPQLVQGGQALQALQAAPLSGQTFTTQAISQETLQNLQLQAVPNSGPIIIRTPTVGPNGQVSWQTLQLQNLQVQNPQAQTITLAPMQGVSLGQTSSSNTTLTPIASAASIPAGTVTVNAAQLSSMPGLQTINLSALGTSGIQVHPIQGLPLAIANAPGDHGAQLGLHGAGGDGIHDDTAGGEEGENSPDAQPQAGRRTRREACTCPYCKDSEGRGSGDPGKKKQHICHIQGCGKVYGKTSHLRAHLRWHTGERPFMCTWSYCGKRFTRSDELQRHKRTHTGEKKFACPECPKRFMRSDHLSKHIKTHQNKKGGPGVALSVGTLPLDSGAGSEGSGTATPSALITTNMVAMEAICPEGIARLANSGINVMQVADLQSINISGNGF

Take `COc1cc(OC)c(OC)cc1C=O`: the result in test [1], in test [2], in test [3], in test [4], in [5] and in test [6] was inactive. Moreover, the outcome in test [7], in test [8], in [9], in test [10], in [11] and in test [12] was inactive. The result in [13], in test [14], in test [15], in [16], in test [18] and in test [19] was inactive. For the same compound, the compound was classed as inactive in [20]. Also, the AC50 in test [17] is 50500 nM (active).

For `O=C(NC(=O)c1c(F)cccc1F)Nc1ccc(Oc2ccc(C(F)(F)F)cc2Cl)cc1F`, the call in [1], in [2], in test [3], in test [4], in test [5] and in test [6] was inactive. The outcome in test [7], in test [8], in test [9], in test [10], in test [11] and in [12] was inactive. The compound was called inactive in test [13], in [14], in test [15], in [16], in test [18] and in test [19]. For the same compound, the call in test [20] was inactive. Also, the AC50 in test [17] is 3150 nM (active).

For the compound `O=[N+]([O-])O.O=[N+]([O-])O.[Cd]`, the AC50 was 1980 nM (active) in test [1]; 1830 nM (active) in [2]; 666 nM (active) in test [3]; 1000 nM (active) in test [7]; 11100 nM (active) in test [12]; 9580 nM (active) in test [13]. For the same compound, the half-maximal activity concentration (AC50) in test [15] was 351 nM (active); in [16], 1790 nM (active); in test [17], 872 nM (active); in test [18], 1310 nM (active); in test [19], 1380 nM (active). The outcome in test [4], in test [5], in test [6], in [8], in test [9] and in [10] was inactive. Moreover, the compound was called inactive in test [11], in test [14] and in test [20].

Take `NNc1ccccc1`: the result in test [1], in test [2], in [3], in [4], in test [5] and in test [6] was inactive. In addition, the result in test [7], in test [8], in test [9], in test [10], in test [11] and in test [12] was inactive. Also, the compound was classed as inactive in [13], in test [14], in test [15], in test [16], in test [18] and in [19]. Besides, the result in test [20] was inactive. Also, in test [17], the AC50 was 38900 nM (active).

Consider `Cc1ccc(C)c2ccccc12`, for which the call in test [1], in test [2], in [3], in test [4], in [5] and in test [6] was inactive. The compound was classed as inactive in [7], in [8], in [9], in [10], in test [11] and in [12]. Moreover, the call in [13], in test [14], in [15], in [16], in test [18] and in test [19] was inactive. In [20], the compound was classed as inactive. For the same compound, in test [17], the AC50 is 33400 nM (active).
